Source: PubChem BioAssay
CHRM1 antagonist – blocks human M1 muscarinic receptor; P11229; CHO-K1 hM1, Fluo-8 calcium fluorescence, ACh EC80 antagonist; inhibition, % at 3 µM; 360,000 tested, 1.3% active; AID 588852;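 active means percent inhibition above its own plate's cutoff, namely the mean of that plate's compound wells plus 3 SD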;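 further: peak over basal fluorescence ratio during 140 s after agonist addition; 0% = ACh EC80 plus DMSO and 100% = DMSO alone without agonist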
Target sequence (P11229 whole entry, looked up): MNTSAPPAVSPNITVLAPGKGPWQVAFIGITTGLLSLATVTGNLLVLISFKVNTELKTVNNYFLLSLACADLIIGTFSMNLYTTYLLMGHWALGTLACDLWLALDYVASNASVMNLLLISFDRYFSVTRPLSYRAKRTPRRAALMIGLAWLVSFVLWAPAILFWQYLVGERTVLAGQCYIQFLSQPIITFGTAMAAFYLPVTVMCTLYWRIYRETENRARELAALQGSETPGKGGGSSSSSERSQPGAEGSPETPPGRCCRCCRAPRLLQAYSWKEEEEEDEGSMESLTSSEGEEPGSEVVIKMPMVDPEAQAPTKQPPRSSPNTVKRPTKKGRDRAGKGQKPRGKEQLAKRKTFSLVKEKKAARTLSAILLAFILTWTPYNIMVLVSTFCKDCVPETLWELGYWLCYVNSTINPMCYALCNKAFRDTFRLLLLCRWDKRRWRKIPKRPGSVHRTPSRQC
CHO-K1 Ca antag – counter-screen for M1 antagonists: effect in parental CHO-K1 cells; inhibition, % at 3 µM; AID 602250; ATP-induced calcium, Fluo-8 fluorescence; 360,000 tested, 0.6% active;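 active means inhibition above a per-plate cutoff, the plate's mean sample inhibition plus 3 SD, cut at about 24% in these data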;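 further: 0% = DMSO plus EC80 ATP and 100% = DMSO alone without ATP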
CHO-K1 Ca PAM – nonselective activator or artifact in parental CHO-K1 calcium assay; ATP EC20, Fluo-8 calcium fluorescence; 0% at ATP EC20, 100% at ATP max; activation, % at 3 µM; 360,000 tested, 0.02% active; AID 602247;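 active means activation above the run cutoff, the mean activation of all test compounds plus 3 SD, cut at about 40% in these data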;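 further: peak over basal fluorescence ratio in a 140 s read after ATP addition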
CHO-K1 Ca ag – counter-screen for M1 agonists: effect in parental CHO-K1 cells | Fluo-8 calcium fluorescence; scaled to maximal ATP response, vehicle zero | activation, % at 3 µM | 360,000 tested, 0.48% active | AID 602248; in the data active means activation above about 15%;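 further: untransfected CHO-K1 host cells lacking M1 receptor as counterscreen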
M1 PAM – human CHRM1 positive allosteric modulation | P11229 | CHO-K1 hM1, Fluo-8 calcium fluorescence, ACh EC20; 0% = ACh EC20, 100% = maximal ACh | activation, % at 3 µM | 360,000 tested, 0.088% active; in the data active means activation above about 19%, passing the limit was not always enough
CHRM1 agonist – agonists of human M1 muscarinic receptor; 360,000 tested, 0.33% active; AID 588814; activation, % at 3 µM; CHO-K1 hM1, Fluo-8 calcium fluorescence, agonist mode; 0% DMSO, 100% acetylcholine EC100; P11229;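 active means activation above the run's mean compound activation plus 3 SD, cut at about 16% in these data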;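 further: peak over basal fluorescence ratio within a 140 s kinetic read after compound addition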
An asterisk follows results filed as active. This is a sample that favours compounds with a hit; in the whole collection about 2.3% have one here.

SMILES	CHRM1 antagonist	CHO-K1 Ca antag	CHO-K1 Ca PAM	CHO-K1 Ca ag	M1 PAM	CHRM1 agonist
Cn1c(=O)[nH]c2c(nc(-c3ccc(Cl)cc3)n2C)c1=O	-19	29*	21	2	12	-1
CC(=O)Nc1ccc(C(=O)N2CCCC(c3cc(C(=O)NCc4cccnc4)no3)C2)cc1 (stereo not drawn)	-16	-4	14	1	8	-6
Cc1nn(Cc2ccccc2)c(Cl)c1/C=C/C(=O)OCC(=O)NC(C)C(C)C (stereo not drawn)	-13	-14	15	1	5	-5
COc1ccc(/C=C2\CC/C(=C\c3ccc(OC)c(OC)c3)C2=O)cc1OC	3	3	-5	2	-2	-2
CCN1/C(=C\C=C(C(C)=O)C(C)=O)Sc2ccccc21	-11	3	5	17*	6	7
COc1ccc(CNCCC(c2ccc(OC)cc2)c2ccccc2OC)cc1 (stereo not drawn)	-2	4	-1	1	6	-3
Cc1ccc(NC(=O)c2nc(S(=O)(=O)Cc3ccccc3C)ncc2Cl)cc1C	10	26*	-20	0	7	-3
CCN1CCN(c2ncnc3scc(-c4ccc(C)c(C)c4)c23)CC1	85*	-3	-6	0	-32	-11
CCOc1ccc(NC(=O)CN2CCN(C3c4ccccc4-c4ccccc43)CC2)cc1	1	-4	2	0	0	-4
CC(C)(CNC(=S)NCCc1ccccc1)CNC(=S)NCCc1ccccc1	18	28*	-10	12	-10	-2
CN1CCN(c2ccc(NC(=S)NC(=O)c3cccc4ccccc34)cc2)CC1	45*	-12	7	4	-22	-3
O=C(Nc1ccc(S(=O)(=O)N2CCCc3ccccc32)cc1)C1CCCO1 (stereo not drawn)	40*	-19	7	3	-35	-7
CN(C)S(=O)(=O)N1CCN(c2cccc(Cl)c2)CC1	-1	-7	2	0	3	-4
CC(=O)Nc1ccc(N(CC(=O)NC2CCCCC2)C(=O)Cn2nnc(-c3ccccc3)n2)cc1	-12	-15	8	1	10	-1
Cc1ccccc1C(=O)N1CCN(c2ccc(NC(=S)NC(=O)c3ccco3)cc2)CC1	15	6	2	15*	-9	12
Nc1ccc(N2CCN(c3cccc(Cl)c3)CC2)cc1	-6	-5	24	3	-1	-11
C=CCn1c(C)cc(C(=O)CSc2nc3ccccc3[nH]2)c1C	39*	2	-8	18*	-27	1
CC(OC(=O)c1ccc(Cl)nc1)C(=O)Nc1ccc(S(=O)(=O)N2CCCC2)cc1 (stereo not drawn)	36*	-3	-8	1	-25	-7
CC(C)(CC(=O)N1CCN(c2ccc(Cl)cc2)CC1)CC1=NS(=O)(=O)c2ccccc2N1	30*	11	-3	5	-8	1
CCCCC(=O)Nc1ccc(C(=O)NCc2ccncc2)cc1	-1	25*	4	0	9	-5
COc1ccc(N=Nc2ccc(O)c3ncccc23)cc1	-12	-4	5	5	18	6
C[C@H](CO)N1C[C@H](C)[C@@H](CN(C)S(=O)(=O)c2ccccc2)OCc2cn(nn2)CCCC1=O	24*	15	6	4	-13	-8
Cc1cccc(C)c1NC(=O)CN(C)C(C)C(=O)Nc1ccccc1-c1ccccc1 (stereo not drawn)	-13	-15	20	1	15	-1
COc1ccc(Cn2ccnc2)cc1Br	-5	-11	14	2	-1	-3
CC(C)(O)c1ccc2c(c1)CCC1C(C)(C(=O)O)CCCC21C (stereo not drawn)	-1	19	-4	0	2	-2
SMILES	CHRM1 antagonist	CHO-K1 Ca antag	CHO-K1 Ca PAM	CHO-K1 Ca ag	M1 PAM	CHRM1 agonist
COCCN1C[C@@H](CO)O[C@@H](n2cnc3c(NC(C)C)ncnc32)C1	11	1	-7	0	-3	-2
COc1ccc(C(=O)NCC(c2cccs2)N2CCc3ccccc32)cc1OC (stereo not drawn)	-2	24*	-21	8	6	-1
Cc1ccc(-n2ncc3c2CC(C)(C)CC3NC(=O)CCc2ccc(=O)[nH]n2)cc1 (stereo not drawn)	-2	-2	-6	0	10	-7
NC(=O)CN1CCOCCOCCN(CC(N)=O)CCOCCOCC1	-22	49*	-2	2	5	0
CCC(C)CCN1C(Nc2ccccc2)=NC[C@@H]1C (stereo partly drawn)	1	-14	4	0	2	-8
CCCC1C2C(=O)N(c3cccc(C)c3)C(=O)C2ON1c1ccccc1 (stereo not drawn)	-1	0	7	17*	4	0
CC1CCCCC1NC(=O)c1cccc(NC2=NC3CS(=O)(=O)CC3S2)c1 (stereo not drawn)	-7	-8	6	0	1	-2
CCN(CC)CCNC(=O)CNC(=O)c1nn(-c2ccc(OC)cc2)c(=O)c2ccccc12	-19	-14	-4	2	13	-11
CCC(=O)NCCc1nc2cc(NC(=O)Nc3ccccc3)ccc2n1C	-8	-10	8	1	3	-2
CCCCCC[n+]1c(-c2ccc(Cl)cc2Cl)csc1Nc1ccccc1	-7	6	9	0	1	-3
CCCOP(=O)(c1ccc(N(C)C)cc1)C(Nc1ccccc1)c1ccc(N(C)C)cc1 (stereo not drawn)	6	-8	21	0	-5	-3
C=CCc1cccc(CNc2cnc3ccccc3c2)c1O	40*	39*	-23	9	-12	2
OCCN(CC#CC(O)(c1ccccc1)c1ccccc1)CCO	-2	-5	-1	0	-5	-7
CN1CCN(C(=O)/C(C#N)=C/c2ccc(F)cc2)CC1	-6	-3	-9	0	3	-2
COc1ccc(C2CC(=O)c3c(O)cc(O)cc3O2)cc1O (stereo not drawn)	28*	14	-13	1	-18	-2
O=C(Cc1ccccc1)Nc1nc(-c2ccc(F)c(F)c2)cs1	37*	5	-3	7	-30	-8
O=C(COC(=O)c1cc(=O)[nH]c2ccccc12)Nc1nc(-c2ccccc2)cs1	21	3	-12	3	-5	-1
O=C(Nc1ccc(O)cc1)/C(=C\C=C\c1ccccc1)NC(=O)c1ccccc1	22	-4	8	3	-11	-1
CC(CCCN1CCCC1)Nc1ccnc2cc(Cl)ccc12 (stereo not drawn)	58*	-3	-1	2	-31	-9
Cc1cc(=O)[nH]c(-n2ncc(C#N)c2N)n1	-13	-3	1	0	13	-1
